# Source: PubChem BioAssay
# Pf growth 48h = inhibits P. falciparum growth in the first generation, 48 h. Potency, µM (top dose mostly 28.7 µM), for the others: at the highest dose activity change, negative = inhibition, hits mostly inhibitors. P. falciparum luciferase growth in erythrocytes, 48 h. hit rate 5.9% among 310,000. AID 504832; also: % is scaled to controls: 0 for no effect and ±100 for the full control effect
#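 Firefly luciferase activity from engineered P. falciparum reports growth; inhibitors lower the luminescent signal. Cultures contained 2% hematocrit erythrocytes at 0.1% final parasitemia.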
# Pf growth 96h = P. falciparum growth inhibition at 96 hours; P. falciparum luciferase reporter growth, 96 h; Potency, µM (doses to about 28.7 µM), for inactives: at the highest dose activity change, negative = inhibition, most hits filed as inhibitors; hit rate 6.9% among 320,000; also: % is scaled to controls: 0 for no effect and ±100 for the full control effect
#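 P. falciparum expressing integrated firefly luciferase grown in erythrocytes (2% hematocrit, 0.05% parasitemia final) with compounds for 96 hours at 37 C, 5% CO2. Growth inhibition read as loss of luminescence after adding luciferase detection reagent.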
# Sm TGR block = S. mansoni TGR enzyme inhibition | Q962Y6 | purified TGR, DTNB reduction, TNB absorbance 405 nm | Potency, µM (top dose mostly 114 µM), for inactives: top-dose activity change, negative = inhibition, usual class: inhibitors | hit rate 3% among 360,000; also: % is scaled to controls: 0 for no effect and ±100 for the full control effect; nearly all actives have a fitted effect of over 60% in size
#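 Kinetic colorimetric format: TGR-catalysed, NADPH-driven DTNB reduction monitored via TNB absorbance. Enzyme dispensed at 20 nM; compound exposure 15 min at room temperature before reaction start.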
# AmpC inh no detg = blocks E. coli AmpC beta-lactamase in detergent-free assay. AmpC nitrocefin hydrolysis, absorbance 480 nm, 0.0001% Triton. Potency, µM (series often up to 57.1 µM), for the others: at the highest dose activity change, negative = inhibition, usual class: inhibitors. hit rate 0.52% among 330,000. P00811;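 also: plate controls were no compound for no effect and no enzyme for full effect; nearly all actives have a fitted effect of over 20% in size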
# Target sequence (P00811 whole entry, looked up): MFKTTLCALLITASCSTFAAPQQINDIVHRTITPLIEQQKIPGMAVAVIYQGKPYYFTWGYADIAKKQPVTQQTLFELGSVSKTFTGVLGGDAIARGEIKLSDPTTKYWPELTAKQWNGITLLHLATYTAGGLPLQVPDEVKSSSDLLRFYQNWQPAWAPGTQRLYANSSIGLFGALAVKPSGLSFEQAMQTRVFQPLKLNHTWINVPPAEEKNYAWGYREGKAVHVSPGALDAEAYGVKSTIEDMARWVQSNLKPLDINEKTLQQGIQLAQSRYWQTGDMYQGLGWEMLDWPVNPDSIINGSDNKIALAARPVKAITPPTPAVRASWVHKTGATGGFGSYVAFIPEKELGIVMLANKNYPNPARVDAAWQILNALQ
#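 AmpC (5.3 nM in the dispensed reagent) in 20 mM phosphate pH 7.0 with 0.01% (detergent screen) or 0.0001% Triton X-100 was preincubated with compounds for 15 min at room temperature. Nitrocefin was then added from an 800 uM solution, and hydrolysis was followed at 480 nm.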
# SARS PLpro yeast = blocks SARS-CoV papain-like protease in a yeast assay. S. cerevisiae expressing SARS-CoV PLpro, growth rescue. Potency, µM (series often up to 32.9 µM), inactives show at the top dose activity, positive = growth rescue, hits mostly activators. hit rate 0.19% among 330,000. AID 485353; calls by dose curve; also: 0% is about no effect; nearly all actives have a fitted effect of over 55% in size
# AmpC inh detg = AmpC beta-lactamase inhibition with detergent present. AmpC hydrolysis of nitrocefin, absorbance 480 nm, 0.01% Triton. Potency, µM (top dose mostly 114 µM), inactives show at the top dose activity change, negative = inhibition, hits mostly inhibitors. hit rate 0.041% among 370,000. AID 485294;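 also: 0% = no-compound wells and -100% = no-enzyme wells; nearly all actives have a fitted effect of over 25% in size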
#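 20 mM phosphate pH 7.0 + 0.01% (detergent screen) or 0.0001% Triton X-100; 5.3 nM AmpC reagent; cpd preinc 15 min RT; nitrocefin (800 uM stock) to start; A480 q20 s × 4 min; Activity was normalised to no-enzyme and no-compound control wells.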
# An asterisk follows results filed as active; ? = inconclusive; . = no result shown; [ ] = dose if it differs, or a comment. Sampled rows, rich in hits. Any-hit rate of the full collection: about 12%. Unless noted, calls follow the shape of the dose curve; as a rule, active = well fitted curve in the direction sought with a large enough effect; inconclusive = small, poorly fitted or top-dose-only effect, or another doubt; inactive = no such curve, though single readings can be large; an effect the other way counts as inactive or inconclusive. Potency is read from the fitted curve at half-maximal effect.
SMILES,Pf growth 48h,Pf growth 96h,Sm TGR block,AmpC inh no detg,SARS PLpro yeast,AmpC inh detg
COc1ccc(Oc2nc(C(F)(F)F)nc3ccccc23)cc1,-15%,3%,6%,-20%,-23%,2%
Cc1ccc(Cl)cc1N1CCN(C(=O)c2c(C)oc3ncnc(N4CCCCC4)c23)CC1,.,.,11%,.,.,24%
Cc1ccc2[nH]c3c(c2c1)CN(C(=O)CN1CCN(c2cccc(C)c2C)CC1)CC3,?,.,?,104%,-19%,-6%
CCNC(=O)NCc1cccc(Cl)c1,-1%,-16%,.,.,.,.
Cc1ccc(C)c(N=Cc2cc3c(cc2[N+](=O)[O-])OCO3)c1,?,0.042µM*,-22%,-56%,-1%,-13%
COC(=O)C1=C(C)NC(=O)/C1=C\c1cc(C)n(-c2c(C)cccc2C)c1C,.,2.6µM*,-34%,-9%,-40%,?
Cc1cc(C)c(C)c(S(=O)(=O)Nc2ccc(OCC(=O)O)cc2)c1C,.,?,-7%,-28%,-1%,?
CCOC(=O)CNC(=O)CSc1nc2cccnc2n1C1CCCCC1,-14%,9.3µM*,-24%,-1%,-2%,2%
CC1(C)Oc2cc(N)c([N+](=O)[O-])cc2O1,3%,-6%,7%,-9%,-5%,-13%
O=C(O)c1ccc(CP(=O)(c2ccccc2)c2ccccc2)cc1,-5%,?,-14%,-16%,0%,?
CCOC(=O)c1c(C)oc2c1c1c(c3ccccc32)OCN(Cc2ccccn2)C1,104%,218%,0.35µM*,5%,-18%,-3%
Cc1ccccc1NC(=S)N(CCCN1CCC(C)CC1)Cc1ccco1,-26%,13µM*,-6%,-19%,-6%,-9%
C=CCn1c(SCC(=O)N2CCCC2)nc2scc(-c3cccs3)c2c1=O,?,?,4%,18%,-11%,1%
S=C(NCc1ccc2c(c1)OCO2)NC1CCN(Cc2ccccc2)CC1,2%,10%,-9%,-5%,-3%,-9%
CCNC(=O)NC(=O)CSc1ccc(S(=O)(=O)N2CCCCC2)cn1,?,5.2µM*,-34%,-17%,3%,-14%
CCN1CC(CN(C)Cc2nc(-c3ccc(OC)c4ccccc34)oc2C)CC1=O (configuration not stated),-15%,-18%,-29%,215%,0%,10%
O=C(Cc1ccc(Cl)cc1)NCC(=O)N1CCCCCC1,?,12µM*,-2%,-6%,-6%,4%
O=C1c2ccccc2C(=O)c2c1ncn2-c1ccccc1,4.7µM*,57%,-11%,-24%,2%,?
CCC(C)NC(=O)c1ccc(CNS(=O)(=O)c2ccc3c(c2)C(C)(C)C(=O)N3C)cc1 (configuration not stated),0%,9.3µM*,-30%,-16%,13%,?
NC(=O)CSc1nnc(-c2cnccn2)n1Cc1ccco1,7%,27%,?,0%,3%,0%
O=C(Nc1nnc(SCc2ccc(F)cc2)s1)C1CC(=O)N(Cc2ccccc2)C1 (configuration not stated),-14%,7.4µM*,4%,35%,-10%,-11%
CCC(=O)Oc1c(C(=O)CC)cc2c(C)cc(=O)oc2c1C,25%,45%,3%,-2%,-32%,-1%
CNS(=O)(=O)c1cccc(C(=O)OC2CCOC2=O)c1 (configuration not stated),0%,34%,5%,-8%,0%,1%
CN1C(=O)CS/C1=N\NC(=O)COc1cccc2cccnc12,17%,-2%,5%,-13%,-1%,-1%
Cc1sc(N/N=C/C=C/c2ccccc2)nc1-c1ccccc1,?,?,-2%,-18%,13µM*,5%
SMILES,Pf growth 48h,Pf growth 96h,Sm TGR block,AmpC inh no detg,SARS PLpro yeast,AmpC inh detg
COc1ccc(NC(=O)C2CC(=O)N(CCc3ccc(Cl)cc3)C2)cc1 (configuration not stated),?,-16%,2%,46%,14%,-8%
Cc1ccsc1C=Nc1ccc(O)cc1,?,16%,18µM*,-25%,-7%,-9%
CCn1cc(C(=O)N[C@H](C)c2ccccc2)c(=O)c2cc(F)c(N3CCN(C)CC3)cc21,.,12µM*,-2%,190%,-5%,?
CCNc1ccc2noc3c2c1C(=O)c1ccccc1-3,35%,?,2%,137%,-66%,1%
Cc1cc(C)n(CCc2nc(-c3ccc(C)o3)cs2)n1,.,?,7.9µM*,-4%,4%,-1%
CC(=O)Nc1ccc(NC(=O)c2cccc(S(=O)(=O)N(C)C3CCCCC3)c2)cc1,7.4µM*,?,0%,14%,26%,7%
Cc1ccc(NC(=O)COC(=O)C(CC(C)C)N2C(=O)C3CC=CCC3C2=O)c(C)c1 (configuration not stated),21%,?,3%,78%,2%,5%
CCN(C(=O)C1CCCN(c2ncnc3c2nc2n3CCCCC2)C1)c1cccc(C)c1 (configuration not stated),.,.,6%,.,.,14%
CC(C)Cn1c(=O)c2sccc2n2c(CCCC(=O)Nc3ccc(Cl)cc3)nnc12,.,.,1%,.,.,-4%
CC(C)(C)c1ccc(OCCC(=O)Nc2cccc(S(=O)(=O)N3CCOCC3)c2)cc1,?,78%,-3%,-3%,-6%,-4%
CC(C)Oc1ccc(-c2cc(C(=O)NCCN3CCOCC3)c3ccccc3n2)cc1,2.3µM*,31%,-6%,198%,-9%,-7%
Cc1ccccc1NC(=O)c1c(C)nc(SCC(=O)OCc2ccccc2)c(C#N)c1-c1ccc(F)cc1,13µM*,?,-15%,-32%,-18%,-2%
CCN1CCN(c2cc(C)c3cc(NC(=O)c4cncc(Br)c4)ccc3n2)CC1,0.1µM*,1.9µM*,4%,58%,4%,-6%
COc1ccccc1N1CCN(C(CNS(=O)(=O)c2cccs2)c2cccnc2)CC1 (configuration not stated),10µM*,?,?,59%,1%,?
COc1ccc(/C=N/NC(=O)c2ccco2)cc1COc1ccc(F)cc1,9.3µM*,?,1%,-49%,-1%,-3%
